# Hits are enriched below; roughly 2.8% of the tested compounds scored in any of these assays.
# WRN inhibitor = WRN helicase (human) inhibition; WRN helicase unwinding, fluorescent forked duplex, kinetic; AID 651768; Potency, µM (titrated, usually from 114 µM), hits mostly inhibitors; 360,000 tested, 0.46% active; note: nearly all actives have a fitted effect of over 55% in size
#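 WRN at 20 nM final was preincubated with compound for 15 min at room temperature; reaction started with 100 nM forked duplex oligonucleotide carrying fluorophore and quencher plus 2 mM ATP (final). Unwinding followed kinetically by red fluorescence (ex 525/em 598 nm).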
# PI5P4K alpha inh = inhibitors of human PI5P4K alpha | AID 652105 | max response, % | PI5P4Kalpha enzyme, ADP-Glo luminescence, 60 min; hits give low values | P48426 | 330,000 tested, 1.2% active; active = max response of -50% or lower; inconclusive = between -30% and -50%; inactive = -30% or higher; note: value at the top dose of about 77 µM
#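 ADP-Glo luminescence end-point read after a 60 min room-temperature kinase reaction of PI5P4Kalpha plus substrate, initiated with ATP at 5 microM final. Buffer: 0.038 M HEPES pH 7.4, EGTA, 0.1% CHAPS, 5% DMSO.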
# Pol beta inh = blocks human DNA polymerase beta activity. Pol beta primer extension/strand displacement, fluorescence kinetic. Potency, µM (series often up to 114 µM), usual class: inhibitors. P06746. 340,000 tested, 1.3% active. AID 485314
#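 Reaction started by 50 nM substrate onto compound-treated Pol beta (10 nM, 15 min preincubation, room temperature); plates read at 0 min and 10 min. Normalized concentration-effect data fitted by four-parameter Hill equation.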
# POLI inh = inhibitors of human DNA polymerase iota | Q9UNA4 | Pol iota fluorescent replication assay, 10 min | Potency, µM (series often up to 115 µM), actives largely listed as inhibitors | 390,000 tested, 1% active | AID 588590
#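 Pol iota at 10 nM preincubated 15 min with compounds at room temperature; reaction started with fluorescent substrate, 50 nM final. Fluorescence read kinetically at 0 and 10 min; buffer-only wells as negative control.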
# Pol kappa inh-1 = inhibitors of human DNA polymerase kappa. 400,000 tested, 0.53% active. Q9UBT6. purified Pol kappa, fluorescent DNA synthesis assay, 10 min. Potency, µM (highest dose often 107 µM), most hits filed as inhibitors
# Target sequence (Q9UBT6 whole entry, looked up): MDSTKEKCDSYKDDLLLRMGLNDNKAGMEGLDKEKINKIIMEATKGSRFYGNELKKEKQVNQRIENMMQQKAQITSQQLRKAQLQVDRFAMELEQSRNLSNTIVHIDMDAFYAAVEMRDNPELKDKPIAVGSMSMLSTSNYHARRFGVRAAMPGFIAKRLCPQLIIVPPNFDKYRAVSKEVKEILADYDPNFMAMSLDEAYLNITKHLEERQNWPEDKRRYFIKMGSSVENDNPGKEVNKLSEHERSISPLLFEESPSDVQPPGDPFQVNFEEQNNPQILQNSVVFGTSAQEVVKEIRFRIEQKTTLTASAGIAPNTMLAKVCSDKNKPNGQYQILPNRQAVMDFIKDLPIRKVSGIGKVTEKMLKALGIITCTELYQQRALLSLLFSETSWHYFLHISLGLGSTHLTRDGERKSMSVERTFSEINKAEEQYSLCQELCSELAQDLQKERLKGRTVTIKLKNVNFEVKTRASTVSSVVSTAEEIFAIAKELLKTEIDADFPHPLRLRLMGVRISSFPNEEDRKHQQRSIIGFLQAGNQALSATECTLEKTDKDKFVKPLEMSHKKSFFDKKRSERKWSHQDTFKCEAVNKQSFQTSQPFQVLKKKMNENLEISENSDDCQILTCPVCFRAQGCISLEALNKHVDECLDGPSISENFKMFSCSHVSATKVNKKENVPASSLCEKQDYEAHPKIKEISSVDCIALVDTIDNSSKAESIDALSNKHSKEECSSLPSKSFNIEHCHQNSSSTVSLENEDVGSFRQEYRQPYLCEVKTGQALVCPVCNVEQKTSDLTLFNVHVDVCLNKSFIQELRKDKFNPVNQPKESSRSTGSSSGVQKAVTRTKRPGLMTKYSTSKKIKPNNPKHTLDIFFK
#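 Fluorescent qHTS in 1536-well format: enzyme (10 nM) and compound sat 15 min at room temperature before 50 nM substrate (final) was added. Signal taken at 0 and 10 min; no-enzyme buffer wells were negative controls.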
# Pol eta inh-1 = blocks human DNA polymerase eta activity | Potency, µM (top dose mostly 114 µM), hits mostly inhibitors | 390,000 tested, 1.2% active | recombinant Pol eta, fluorescent DNA replication assay
#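 Fluorescent replication assay: 50 nM final substrate added after a 15 min room-temperature compound preincubation with 10 nM enzyme. Signal taken at 0 min and again at 10 min.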
# GALK inh confirm = confirmation of human galactokinase (GALK) inhibitors. 150 tested, 70% active. Potency, µM (top dose mostly 115 µM), actives largely listed as inhibitors. purified GALK, Kinase-Glo ATP depletion luminescence. shares compounds with Pol eta inh-1
# Redox cycling = generates H2O2 by redox cycling, flagging GALK artifacts. AID 2035. shares compounds with Pol eta inh-1. Phenol red-HRP H2O2 redox cycling, absorbance 600 nm. Potency, µM (series often up to 115 µM), usual class: inhibitors. 150 tested, 40% active
# HEK293 tox = counter-screen for GALK inhibitors: HEK293 cell cytotoxicity. shares compounds with Pol eta inh-1. HEK-293 viability, ATP luminescence (CellTiter-Glo), 24/48 h. 170 tested, 10% active. AID 2547. Potency, µM (doses to about 46.1 µM), usual class: inhibitors
# Pol kappa inh-2 = confirmation of human DNA polymerase kappa inhibitors | shares compounds with Pol eta inh-1 | purified Pol-kappa, fluorescent strand-displacement substrate | Potency, µM, usual class: inhibitors | 920 tested, 76% active
# Pol eta inh-2 = confirmation of human DNA polymerase eta inhibitors; Potency, µM, hits mostly inhibitors; shares compounds with Pol eta inh-1; AID 720502; Pol eta primer extension, TAMRA/BHQ fluorescence, 10 min; 2,600 tested, 64% active
# Numbers stand for hits; 0 = inactive; ? = inconclusive; - = no result shown; [ ] = remark or other dose. Unless noted, calls come from the whole dose curve; as a rule, active = well fitted curve in the direction sought with a large enough effect; inconclusive = small, poorly fitted or top-dose-only effect, or another doubt; inactive = no such curve, though single readings can be large; an effect the other way counts as inactive or inconclusive.
SMILES,WRN inhibitor,PI5P4K alpha inh,Pol beta inh,POLI inh,Pol kappa inh-1,Pol eta inh-1,Pol eta inh-2,others
COc1ccccc1/C=C1\SC(=S)N(Nc2nc(C)cc(C)n2)C1=O,0,-,0,?,0,0,-,
Cc1ccc(-n2nc3c(=O)n(CC(=O)NCc4ccco4)nc(C)c3c2C)cc1,-,-,0,0,0,0,-,
CCOC(=O)c1c(-c2ccc(C)o2)csc1NC(=O)CSc1nncs1,0,-,0,?,0,0,-,
O=C(O)c1ccc(C=C(c2nc3ccccc3s2)c2nc3ccccc3s2)cc1,0,0,0,?,0,40µM,?,
CC(/C=N/NC(=O)c1cc(-c2ccc(C)s2)[nH]n1)=C\c1ccccc1,0,0,0,0,0,0,-,
COc1ccc(C(=O)Nc2ccc(-c3nnc4n3CCCCC4)cc2)cc1OC,-,-,32µM,?,?,0,-,Pol kappa inh-2=17
C=CCc1cccc(/C=N/n2cnnc2)c1O,0,0,0,0,0,0,-,
CC(=O)c1ccc(NC(=S)Nc2cccc3cnccc23)cc1,0,0,?,0,0,0,-,GALK inh confirm=?;Redox cycling=11µM;HEK293 tox=0
COc1cccc(N2CC(C(=O)Nc3nnc(SCC(=O)NC4CCCC4)s3)CC2=O)c1 (stereo not drawn),0,?,0,?,0,?,-,
Cc1cc(NS(=O)(=O)c2ccc(NC(=O)/C=C/c3ccco3)cc2)nc(C)n1,?,0,0,?,79µM,28µM,34,
CC1(C)CC(=O)C2=C(C1)NC(Nc1nc3ccccc3o1)=NC2c1ccccc1 (stereo not drawn),-,-,-,0,0,-,-,HEK293 tox=0
S=c1[nH]cc(-c2ccccc2)[nH]1,0,0,0,0,0,0,-,
CC1(C)CC(=O)C(C(=O)/C=C/NCCc2ccccc2)C(=O)C1,0,0,0,0,0,0,-,
CC(=O)Nc1ccc(S(=O)(=O)NN=c2sc3ccccc3n2C)cc1N,0,0,-,-,-,0,-,
COCCCNC(=O)c1ccc(C2SCC(=O)N2Cc2ccco2)cc1 (stereo not drawn),0,0,0,0,0,0,-,
Oc1ccc(NCc2ccccc2OCc2ccccc2Cl)cc1,-,-,0,?,0,-,?,
O=C(Nc1cccc(C(=O)O)c1)/C(=C\c1ccco1)NC(=O)c1ccc(Br)o1,0[11.6 µM],?,?,?,79µM,18µM,38,Pol kappa inh-2=24
Cc1nn(-c2ccccc2)c(C)c1-c1cc(C(=O)N/N=C/c2ccc(O)cc2)[nH]n1,0,0,10µM,20µM,79µM,28µM,43,
O=C(N/N=C/c1cccnc1)c1ccc(NC(=O)c2ccc(Cl)cc2)cc1,0,0,0,0,0,0,-,
O=C(O)CN1C(=O)/C(=C\c2cc(Br)ccc2OCc2ccc([N+](=O)[O-])cc2)SC1=S,?,-71,28µM,40µM,71µM,28µM,?,Pol kappa inh-2=27
CCOC(=O)C1CCN(c2c(C(=O)c3ccc(OC)cc3)cnc3ccccc23)CC1,-,-,0,0,0,0,-,
OCCCc1cn(-c2ccccc2)c2ccccc12,0,0,0,0,0,0,-,
CCN1CCN(CCNC(=O)c2ccc(CS(=O)c3ccc(Br)cc3)o2)CC1 (stereo not drawn),0,0,0,0,0,0,-,
Cc1ccc(O)c(N=Cc2cc(Cc3ccccc3)cc([N+](=O)[O-])c2O)c1,?,-64,5.6µM,?,?,79µM,-,Pol kappa inh-2=67
CCn1cc(C(=O)O)c(=O)c2cc(F)c(N/N=C/c3ccccc3[N+](=O)[O-])cc21,?,?,?,0,0,5.6µM,43,
SMILES,WRN inhibitor,PI5P4K alpha inh,Pol beta inh,POLI inh,Pol kappa inh-1,Pol eta inh-1,Pol eta inh-2,others
COc1ccc(/C=N/NC(=O)c2ccc(-n3cnnn3)cc2)cc1,0,0,-,0,0,0,-,
CC1(C)CC(=O)C2=C(C1)NC(Nc1nc3ccccc3o1)=NC2c1cccnc1 (stereo not drawn),-,-,-,0,0,-,-,HEK293 tox=0
O=c1[nH]c(/C=C/c2ccc([N+](=O)[O-])cc2)c([N+](=O)[O-])c(=O)[nH]1,0,-66,0,?,0,45µM,?,GALK inh confirm=38µM;Redox cycling=0;HEK293 tox=0
COc1ccc(-c2cc(=O)c3c(O)cc(O[C@@H]4OC(COC5OC(C)C(O)C(O)[C@@H]5O)C(O)C(O)C4O)cc3o2)cc1 (stereo partly drawn),-,-,-,-,0,-,-,
CCOC(=O)c1c(C)c(C(=O)NCc2ccco2)c(C)n1CC,0,0,0,0,0,0,-,
O=C(Cc1ccc(S(=O)(=O)N2CCOCC2)s1)N1CCN(c2cccc(C(F)(F)F)c2)CC1,0,0,0,0,0,0,-,
CCOc1ccc(OCc2ccc(C(=O)O)o2)cc1,0[11.6 µM],0,14µM,0,0,13µM,60,
N#C/C(=C/c1ccc(-c2ccc(C(=O)O)c(Cl)c2)o1)C(=O)NCC1CCCO1 (stereo not drawn),0[11.6 µM],0,?,?,?,10µM,?,
O=C(Nc1nnc(S(=O)(=O)N2CCCc3ccccc32)s1)c1ccc(Cl)cc1,-,-,0,0,0,?,-,Pol kappa inh-2=?
O=C(O)CN1C(=O)/C(=C\c2cccc(OCc3ccc(Cl)cc3Cl)c2)SC1=S,0[11.6 µM],0,0,?,0,79µM,?,Pol kappa inh-2=47
CC1CCC/C=C/C(=O)c2c(O)cc(O)cc2CC(=O)O1 (stereo not drawn),0[11.6 µM],0,0,18µM,79µM,35µM,76,
COc1ccc2nc(NC(=O)c3cc(C)oc3C)sc2c1,0,0,0,?,0,0,-,
Cc1ncc(CSc2ccc(Cl)cc2)c(CO)c1O,0,0,0,0,0,0,-,
Cc1ccc(Cn2c(CNC(=O)c3ccccc3Br)nc3cccnc32)cc1,-,-,0,0,0,0,-,
CCN(CC)Cc1c(O)c(Cl)cc2c(C)cc(=O)oc12,0[11.6 µM],?,10µM,?,89µM,20µM,?,
Cc1cccc(-c2n[nH]c(=S)n2/N=C/C=C/c2ccco2)c1,0,?,?,13µM,45µM,79µM,?,
O=C(Cc1ccc(-c2ccccc2)cc1)NO,-,-,-,0,0,-,-,
OCCCNc1c2ccccc2nc2ccccc12,0[11.6 µM],0,18µM,22µM,79µM,0,-,Pol kappa inh-2=?
CNS(=O)(=O)c1cccc(C(=O)OC2CCOC2=O)c1 (stereo not drawn),0,0,0,0,0,0,-,
Cc1onc(-c2ccccc2Cl)c1C(=O)NCc1ccco1,0,-,28µM,?,?,45µM,?,

# Assay outcomes from PubChem.
